# Laboratory results taken from PubChem BioAssay AID686979 (National Center for Advancing Translational Sciences (NCATS), 2013).
# “And” between values parts separate entries of the source, which are not always exact repeats. Identical values can stand only once. In all, about 420,000 compounds went through this assay and about 50,000 (12%) were called active. Inconclusive results (about 26%) are left out. Calls come from the whole dose curve; as a rule, active = well fitted inhibition curve with a large enough effect; inconclusive = small, poorly fitted or top-dose-only effect; inactive = flat fitted curve, though single readings scatter. The entries come from a sample that favours actives as a whole. Entries that show only a call come without a potency.
# Assay: qHTS for Inhibitors of human tyrosyl-DNA phosphodiesterase 1 (TDP1): qHTS in cells in presence of CPT; note: nearly all actives have a fitted effect of over 55% in size
# Details: chicken DT40 Tdp1-/-;hTDP1 cells + 20 nM CPT, ATP luminescence, 48 h; series mostly up to 46.2 µM
# Procedure, shortened: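 Cell growth measured by CellTiter-Glo luminescence after a minimum 48 h, 37 C compound exposure with 20 nM CPT in Tdp1-knockout DT40 cells stably expressing hTDP1, seeded 400/well; qHTS titration format.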
# Potency is the fitted concentration of half-maximal effect.
row,Structure (SMILES),Potency
1,C[C@H](NC(=O)OC(C)(C)C)c1nnc(SCC(N)=O)o1,inactive
2,[2H]C(CCOS(N)(=O)=O)c1ccccc1 (stereo unspecified),inactive
3,O=C(CSc1nnc(-c2c[nH]c3ccccc23)o1)c1ccccc1,inactive
4,CCOC(=O)c1nnn(-c2nonc2-n2cccc2)c1CN1CCOCC1,inactive
5,Cc1ccc(NC(=O)Cn2c(=O)n(-c3ccccc3)c(=O)c3c4c(sc32)CCCC4)cc1,14.6 µM (active)
6,Brc1ccc(-c2n(-c3ccccn3)c3ccccc3[n+]2-c2ccccn2)cc1,18.4 µM (active)
7,c1ccc2cc3[nH]c(CN4CCCCC4)nc3cc2c1,inactive
8,O=C(CSc1ncnc2sccc12)NC1CCS(=O)(=O)C1 (stereo unspecified),inactive
9,O=C(Nc1ccccc1N1CCCCC1)c1cccc(F)c1,inactive
10,CN(C)C(=O)CCc1ccc2c3c([nH]c2c1)[C@]1(CCc2ccccc2)[C@@H](C(=O)N2CCCCC2)C[C@H](CC(=O)NCCC2=CCCCC2)C(=O)N1CC3,8.2 µM (active)
11,CCNS(=O)(=O)c1ccc(CCC(=O)N2CCN(c3ccc(OC)cc3)CC2)cc1,inactive
12,O=C(COc1ccc([N+](=O)[O-])cc1)Nc1cccc(C(=O)Nc2ccccc2C(=O)O)c1,inactive
13,COc1ccccc1/C=C/C(=O)NC1CC2CCC1C2 (stereo unspecified),inactive
14,Cc1ccc(NC(=O)COC(=O)C2C3CC4OC(=O)C2C4C3)cc1Cl (stereo unspecified),inactive
15,COc1cccc2c1C(=O)c1c(O)c3c(c(O)c1C2=O)CC(O)(C(C)=NNC(=O)c1ccc(Cl)c(Cl)c1)CC3OC1CC(N)C(O)C(C)O1 (stereo unspecified),0.164 µM (active)
16,CC1Cc2ccccc2N1CC(=O)Nc1ccc2c(c1)OC(F)(F)O2 (stereo unspecified),inactive
17,Cc1[nH]n(-c2ccccc2)c(=O)c1/C=N/NC(=O)c1ccoc1C,1.46 µM (active)
18,Cc1ccc(S(=O)(=O)N2CCCCC2)cc1NC(=O)c1cccnc1,inactive
19,COc1ccc(OCCNS(=O)(=O)Cc2ccccc2)cc1,inactive
20,COc1ccc(NC(=O)N2CCCn3nc(C)cc32)cc1OC,inactive
21,Cc1cc(C(=O)OCC(=O)Nc2ccccc2Cl)c(C)o1,inactive
22,CCOc1ccc(C2=CC(c3ccccc3)n3ncnc3N2)cc1 (stereo unspecified),inactive

row,Structure (SMILES),Potency
1,Cc1ccc(OCC(=O)Nc2ccc(OCc3cc(=O)n4c(C)csc4n3)cc2)cc1C,inactive
2,O=C(COc1ccc(Br)cc1F)NCC1(N2CCCCC2)CCCCC1,inactive
3,Cc1ccc(NC(=O)C(C)OC(=O)Cc2c[nH]c3ccccc23)cc1S(=O)(=O)N1CCOCC1 (stereo unspecified),inactive
4,CCc1cc2c(cc3c(=O)n(CC(=O)NCCc4ccc(OC)c(OC)c4)ncn32)s1,inactive
5,CCn1c2ccccc2c2nnc(SCC(=O)O)nc21,inactive
6,CN1C(=O)c2cccc3c(N)ccc(c23)C1=O,inactive
7,Cc1ccc(C(=O)N(CC(=O)NC2CCCC2)c2ccc(F)cc2)s1,inactive
8,CNC(=O)c1sc(NCc2ccccc2OC)nc1C,inactive
9,CCOC(=O)c1sc(NC(=O)C(CC)Sc2nccn2C)nc1C (stereo unspecified),inactive
10,COc1ccc(CCNC(=O)c2ccc(NC(=O)CC3SC(N4CCCCC4)=NC3=O)cc2)cc1OC (stereo unspecified),inactive
11,Cc1ccc(C(C[N+](=O)[O-])c2c(C)cc3ccccn23)cc1 (stereo unspecified),10.3 µM (active)
12,Oc1cccc(C2c3[nH]c4ccccc4c3CCN2Cc2cnn(-c3ccccc3)c2)c1 (stereo unspecified),inactive
13,CCOc1ccc(NC(=S)N2CCC(NC(=O)c3ccccc3)CC2)cc1,inactive
14,CC(Nc1ccc([N+](=O)[O-])cc1[N+](=O)[O-])c1ccccc1 (stereo unspecified),inactive
15,Cc1ccc(CSc2nc(-c3ccccc3)c(C#N)c(=O)[nH]2)cc1,inactive
16,CSc1cccc(NC(=O)CN2C(=O)COc3ccc(S(=O)(=O)N4CCOCC4)cc32)c1,inactive
17,COc1cc(NC(=O)COC(=O)c2ccc([N+](=O)[O-])s2)cc(OC)c1OC,inactive
18,Cc1ccc(-n2nc(CO)c(C(=O)NCCc3ccccc3)n2)cc1,inactive
19,CCOC(=O)c1cccc(NC(=O)CCn2nnc3ccccc32)c1,inactive
20,CC1(C)CC(=O)C=C(c2ccccc2CO)C1=O,inactive
21,COc1ccc(NC(=O)c2cc(-c3ccc(C)o3)nc3ccccc23)cc1,inactive
22,CN(C)/C(=N\OC(=O)c1ccccc1)c1nonc1N,inactive

row,Structure (SMILES),Potency
1,CN1CCN(CC#CCC2(O)c3ccccc3-c3ccccc32)CC1,inactive
2,CCOc1ccc(C2C(C(=O)Nc3ccc(Cl)cc3)=C(C)Nc3nc(C(F)(F)F)nn32)cc1 (stereo unspecified),13 µM (active)
3,CC(=O)NCCNC(=O)c1cc(-c2cccc3ccccc23)nc2ccccc12,inactive
4,CCNC(=O)COc1cc(C)c(Br)c(C)c1,inactive
5,COc1cccc(CNS(=O)(=O)c2ccc3c(c2)CC(C)N3C(=O)C2CCC2)c1 (stereo unspecified),5.8 µM (active) and 7.31 µM (active)
6,CC(C)c1ccc(NC(=O)C2CCCN(S(=O)(=O)c3cccnc3)C2)cc1 (stereo unspecified),16.4 µM (active)
7,CC(=O)Nc1ccc2nc(NC(=O)CS(=O)(=O)c3ccc(F)cc3)sc2c1,inactive
8,CC(O)c1nc2ccccc2n1Cc1ccc([N+](=O)[O-])cc1 (stereo unspecified),inactive
9,CC1(C(=O)NS(=O)(=O)c2ccc(Cl)cc2)CCN1C(=O)CC1CCCC1 (stereo unspecified),inactive
10,Cc1ccc(SCC(=O)Nc2ccc3oc(-c4ccccc4C)nc3c2)cc1,inactive
11,OCCN1CCN(c2nnc(-c3ccccc3)c3ccccc23)CC1,inactive
12,CCOc1ccc(-n2c(SCC(=O)NCc3ccccc3)nc3n[nH]c(C)c3c2=N)cc1,9.2 µM (active)
13,COc1cc2c(cc1OC)CN(C(=O)c1ccc(S(=O)(=O)N3CCCCCC3)cc1)CC2,20.6 µM (active)
14,COc1ccc(C)c(Cn2c(-c3nonc3N)nc3ccccc32)c1,2.59 µM (active)
15,Cc1ccc2c(=O)c(C(=O)c3ccc(F)cc3)cn(CC(=O)NC3CCCCC3)c2n1,inactive
16,Cc1onc(-c2ccccc2Cl)c1C(=O)NCCn1ccc2ccccc21,inactive
17,CC(C)(C)CC(=O)Nc1nnc(SCC(=O)NCc2cccs2)s1,inactive
18,CCOc1c2ccc(C(=O)NC3CCCc4ccccc43)cc2nn1CC (stereo unspecified),inactive
19,Cc1cc(=O)n(CC(=O)Nc2cccc([N+](=O)[O-])c2)c(-n2nc(C)cc2C)n1,20.6 µM (active)
20,O=C(NN1CCOCC1)c1cccc(F)c1,inactive
21,CCCCN(CC)CCCNC(=O)c1ccc(CSc2nc3ccncc3[nH]2)cc1,inactive
22,COC(=O)c1ccc(S(=O)(=O)N2CCc3ccccc3C2)cc1,inactive

row,Structure (SMILES),Potency
1,CCOc1ccc(NS(=O)(=O)c2ccc(C(=O)NCC(c3ccccc3OC)N3CCCC3)cc2)cc1 (stereo unspecified),29.1 µM (active)
2,CNc1ccc([N+](=O)[O-])cc1C(=O)O,inactive
3,O=C(NC1CC(=O)N(c2ccccc2)C1)c1ccco1 (stereo unspecified),inactive
4,CCOc1ccc(OCC(=O)Nc2c3c(nn2C(C)(C)C)CS(=O)(=O)C3)cc1,inactive
5,Cc1ccc(NC(=O)CCN2C(=O)c3ccccc3C2=O)cc1C,inactive
6,COc1ccccc1NC(=O)CSc1nnc(Cc2cccn2C)n1-c1ccc(F)cc1,inactive
7,COc1ccc(CNc2ncncc2-c2ccccc2C)c(OC)c1,inactive
8,Cn1c(=N)n(CC(O)c2ccccc2)c2ccccc21 (stereo unspecified),inactive
9,CCCCCn1c(=O)[nH]c2cc(C(=O)Nc3cc(C)cc(C)c3)ccc2c1=O,4.11 µM (active)
10,COc1ccc(CCNC(=O)CCc2c(C)nc3c(c(C)nn3-c3ccc(C)c(C)c3)c2C)c(OC)c1OC,inactive
11,CC(C)Oc1ccc(C(=O)NC(C)(C)CO)cc1,inactive
12,COc1ccc(/C=C(\NC(=O)c2ccc(OC)c(OC)c2)C(=O)NCCc2c[nH]c3ccccc23)cc1,inactive
13,Cc1cc(C)n(CCNC(=O)CC2C(=O)NCCN2Cc2ccc(C)o2)n1 (stereo unspecified),inactive
14,O=C(O)c1ccccc1-c1ccccc1C(=O)Nc1cccc2ccccc12,inactive
15,COc1ccccc1NC(=O)c1cc(Cl)nnc1Cl,inactive
16,COc1cc(NS(=O)(=O)c2ccc(N=Cc3c(C)[nH]n(-c4ccccc4)c3=O)cc2)nc(OC)n1,inactive
17,Cc1ccc(S(=O)(=O)CC(=O)NC(C)c2ccccc2)cc1 (stereo unspecified),inactive
18,Cc1ccccc1CCNC(=O)C1CCC(=O)N(Cc2ccc(Cl)cc2)C1 (stereo unspecified),inactive
19,COc1ccc(-c2ocnc2C(=O)Nc2ccc3c(c2)CCC3)cc1,inactive
20,COc1ccc(NC(=O)C2CCC(CNC(=O)[C@@H]3Cc4ccccc4CN3)CC2)cc1 (stereo partly specified),inactive
21,Cc1ccc(C2=Nc3c(ccc4ccccc34)C(c3ccncc3)=NN2)cc1,18.4 µM (active)
22,CCN(CC)S(=O)(=O)c1ccc(Cl)c(C(=O)NCCN2CCOCC2)c1,inactive

row,Structure (SMILES),Potency
1,CC(C)(C)OC(=O)NNc1c2ccccc2nc2ccccc12,16.4 µM (active)
2,COc1ccc(C(=O)Cc2cnn(-c3ccccc3)c2)c(O)c1,inactive
3,O=S(=O)(NC1CC2CCC1C2)c1ccc(Cl)cc1 (stereo unspecified),inactive
4,COC(=O)CCNC(=O)c1ccc2[nH]c(C)c(C)c2c1,inactive
5,Cc1ccc(NC(=O)Cn2sc3ccccc3c2=O)cc1,4.61 µM (active)
6,O=c1c2cc(-c3ccccc3)sc2nc2n1N=C(c1cccs1)CS2,16.4 µM (active)
7,CCOc1cc(C(=O)Nc2c(C)ccc3nsnc23)cc(OCC)c1OCC,inactive
8,COc1ccc(C(=O)COC(=O)c2ccc([N+](=O)[O-])s2)cc1OC,inactive
9,Cc1noc(C)c1NC(=O)Nc1ccc2c(c1)C(=O)N([C@H](C)CO)C[C@H](C)[C@@H](CN(C)C(=O)Nc1ccccc1)O2,inactive
10,C=CCn1c(SCC(=O)NCCCO)nc2sc3c(c2c1=O)CCC3,inactive
11,Fc1ccc2[nH]c3c(N4CCN(Cc5ccc6c(c5)OCO6)CC4)ncnc3c2c1,2.31 µM (active)
12,CN(C)c1ccc(/C=N/N(Cc2ccccc2)c2ccccc2)cc1,inactive
13,Cc1ccc(-c2noc(CSc3nnc(-c4ccncc4)n3-c3ccc(F)cc3)n2)cc1,11.6 µM (active)
14,O=C(c1cnn(-c2ccc(Cl)cc2)c1)c1ccccc1O,inactive
15,CCn1cc(CN2CCC(n3nccc3NC(=O)CCCc3ccccc3)CC2)c(C)n1,inactive
16,C=CC[C@@H](CC(=O)N[C@H](CO)Cc1ccccc1)C(=O)N[C@@H](COC(=O)[C@@H](CC=C)Cc1ccc(F)cc1)Cc1c[nH]c2ccccc12,16.4 µM (active)
17,CC(C)(C)c1ccc(C(=O)C[N+]2(C)CCCc3ccccc32)cc1 (stereo unspecified),3.55 µM (active)
18,CC(=O)Nn1cc2c(=O)n(C)c(=O)n(C)c2c1,inactive
